Assay [1] addresses Serine/threonine-protein kinase PAK 6 (Homo sapiens) (UniProt Q9NQU5). The note with it: at 1 µM.
Assay [2] deals with Tyrosine-protein kinase ABL1 (Homo sapiens), P00519 [E255K]. The settings on record: at 0.1 µM.
Assay [3] has the same test system. The settings on record: at 1 µM.
The test system of assay [4] is Tyrosine-protein kinase ABL1 (Homo sapiens), P00519 [H396P]. The settings on record: at 0.1 µM.
Assay [5] shares this test system. The settings on record: at 1 µM.
For assay [6], the system named is Tyrosine-protein kinase ABL1 (Homo sapiens), P00519 [M351T]. The settings on record: at 0.1 µM.
Assay [7] has the same test system. The settings on record: at 1 µM.
Assay [8] concerns Tyrosine-protein kinase ABL1 (Homo sapiens), P00519 [Q252H]. The note with it: at 0.1 µM.
The test system is the same in assay [9]. The settings on record: at 1 µM.
Assay [10] concerns Tyrosine-protein kinase ABL1 (Homo sapiens), P00519 [T315I]. The settings on record: at 0.1 µM.
Assay [11] shares this test system. The note with it: at 1 µM.
For assay [12], the system named is Tyrosine-protein kinase ABL1 (Homo sapiens), P00519 [Y253F]. The settings on record: at 0.1 µM.
For assay [13] the test system is unchanged. The note with it: at 1 µM.
Assay [14] has as its target Tyrosine-protein kinase ABL1 (Homo sapiens) (UniProt P00519). The settings on record: at 0.1 µM.
Assay [15] shares this target. The settings on record: at 1 µM.
The target of assay [16] is ALK tyrosine kinase receptor (Homo sapiens) (UniProt Q9UM73). The note with it: at 0.1 µM.
Sequence of ALK tyrosine kinase receptor (Homo sapiens) (Q9UM73 19-1620 limits assumed): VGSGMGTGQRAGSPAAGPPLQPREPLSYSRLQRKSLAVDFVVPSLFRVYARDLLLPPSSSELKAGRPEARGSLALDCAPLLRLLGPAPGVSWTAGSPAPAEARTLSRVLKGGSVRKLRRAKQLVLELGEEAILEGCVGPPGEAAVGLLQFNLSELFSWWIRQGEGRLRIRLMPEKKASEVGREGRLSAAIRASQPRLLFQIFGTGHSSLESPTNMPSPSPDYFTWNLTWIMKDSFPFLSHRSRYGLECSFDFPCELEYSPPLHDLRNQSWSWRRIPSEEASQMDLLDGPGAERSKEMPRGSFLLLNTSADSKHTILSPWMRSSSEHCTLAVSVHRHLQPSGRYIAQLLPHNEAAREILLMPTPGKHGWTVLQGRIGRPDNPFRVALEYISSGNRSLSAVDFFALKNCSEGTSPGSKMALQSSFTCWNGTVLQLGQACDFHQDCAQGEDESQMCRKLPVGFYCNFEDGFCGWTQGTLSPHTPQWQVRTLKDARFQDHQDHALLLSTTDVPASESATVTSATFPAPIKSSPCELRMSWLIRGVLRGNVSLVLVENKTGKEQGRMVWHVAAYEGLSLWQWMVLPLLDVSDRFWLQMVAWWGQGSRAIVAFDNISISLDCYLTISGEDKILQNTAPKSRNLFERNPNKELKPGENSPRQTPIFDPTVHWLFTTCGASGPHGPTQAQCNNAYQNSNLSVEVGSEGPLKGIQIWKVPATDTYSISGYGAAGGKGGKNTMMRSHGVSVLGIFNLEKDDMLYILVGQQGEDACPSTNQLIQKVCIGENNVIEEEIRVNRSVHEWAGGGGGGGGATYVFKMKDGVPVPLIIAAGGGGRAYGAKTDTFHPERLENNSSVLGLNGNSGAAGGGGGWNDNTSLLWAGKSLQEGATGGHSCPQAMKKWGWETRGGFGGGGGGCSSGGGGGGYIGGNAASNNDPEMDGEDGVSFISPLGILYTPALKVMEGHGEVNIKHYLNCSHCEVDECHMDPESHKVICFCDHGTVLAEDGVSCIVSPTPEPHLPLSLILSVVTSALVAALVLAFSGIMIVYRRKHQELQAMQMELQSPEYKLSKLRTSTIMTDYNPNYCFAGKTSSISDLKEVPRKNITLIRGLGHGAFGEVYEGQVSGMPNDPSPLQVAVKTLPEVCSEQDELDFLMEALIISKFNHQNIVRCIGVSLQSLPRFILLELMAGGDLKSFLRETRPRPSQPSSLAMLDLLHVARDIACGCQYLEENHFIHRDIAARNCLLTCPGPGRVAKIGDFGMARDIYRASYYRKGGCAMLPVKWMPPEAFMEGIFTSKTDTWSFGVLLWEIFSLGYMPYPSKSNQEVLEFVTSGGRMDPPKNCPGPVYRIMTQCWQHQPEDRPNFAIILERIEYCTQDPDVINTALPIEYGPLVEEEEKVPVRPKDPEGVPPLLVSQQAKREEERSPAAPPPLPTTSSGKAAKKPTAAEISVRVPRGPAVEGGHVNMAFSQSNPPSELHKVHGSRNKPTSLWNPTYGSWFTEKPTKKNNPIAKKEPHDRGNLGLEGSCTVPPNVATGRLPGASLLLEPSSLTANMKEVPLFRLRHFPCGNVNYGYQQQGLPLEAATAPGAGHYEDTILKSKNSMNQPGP
Assay [17] shares this target. The note with it: at 1 µM.
Assay [18] concerns the target Tyrosine-protein kinase ABL2 (Homo sapiens) (UniProt P42684). The settings on record: at 0.1 µM.
For assay [19] the target is unchanged. The settings on record: at 1 µM.
Assay [20] addresses Tyrosine-protein kinase receptor UFO (Homo sapiens) (UniProt P30530). The settings on record: at 0.1 µM.

In ChEMBL document CHEMBL1961873, “Compounds: GSK PKIS; Assays: Nanosyn kinase panel” (2012) one finds inhibition data, which are given here for seven molecules.

A word on the inhibition: it is the relative decrease from the control value, in per cent.

Sequence of Tyrosine-protein kinase ABL2 (Homo sapiens) (P42684 whole entry): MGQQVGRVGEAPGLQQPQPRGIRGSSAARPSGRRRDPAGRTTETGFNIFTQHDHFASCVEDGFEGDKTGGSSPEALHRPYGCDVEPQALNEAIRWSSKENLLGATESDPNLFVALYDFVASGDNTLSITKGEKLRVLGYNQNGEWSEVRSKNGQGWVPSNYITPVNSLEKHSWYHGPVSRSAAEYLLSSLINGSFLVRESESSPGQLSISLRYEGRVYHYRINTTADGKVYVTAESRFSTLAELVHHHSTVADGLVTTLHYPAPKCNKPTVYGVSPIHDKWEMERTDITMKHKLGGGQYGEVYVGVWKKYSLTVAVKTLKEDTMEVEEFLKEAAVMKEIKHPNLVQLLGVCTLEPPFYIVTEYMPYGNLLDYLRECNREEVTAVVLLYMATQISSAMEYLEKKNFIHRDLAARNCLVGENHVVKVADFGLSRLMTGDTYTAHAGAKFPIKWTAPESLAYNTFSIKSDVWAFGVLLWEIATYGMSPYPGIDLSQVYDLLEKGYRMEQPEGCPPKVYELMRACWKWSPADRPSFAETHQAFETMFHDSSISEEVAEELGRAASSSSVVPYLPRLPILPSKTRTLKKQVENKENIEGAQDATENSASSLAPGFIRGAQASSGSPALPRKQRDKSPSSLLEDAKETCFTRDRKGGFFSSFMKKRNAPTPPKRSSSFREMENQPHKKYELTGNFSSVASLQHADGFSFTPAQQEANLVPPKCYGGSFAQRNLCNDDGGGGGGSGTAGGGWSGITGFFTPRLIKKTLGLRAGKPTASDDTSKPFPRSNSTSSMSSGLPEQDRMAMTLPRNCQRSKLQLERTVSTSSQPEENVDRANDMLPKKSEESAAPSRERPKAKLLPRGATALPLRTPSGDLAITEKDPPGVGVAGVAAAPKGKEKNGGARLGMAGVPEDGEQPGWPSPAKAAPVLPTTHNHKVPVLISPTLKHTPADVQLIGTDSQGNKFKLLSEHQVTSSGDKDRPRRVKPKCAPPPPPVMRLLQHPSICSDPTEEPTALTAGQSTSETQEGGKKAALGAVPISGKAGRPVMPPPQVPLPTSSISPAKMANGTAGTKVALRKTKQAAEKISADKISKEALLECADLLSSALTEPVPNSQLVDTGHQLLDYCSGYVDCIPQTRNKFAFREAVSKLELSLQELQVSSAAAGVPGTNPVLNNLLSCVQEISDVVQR
Sequence of Serine/threonine-protein kinase PAK 6 (Homo sapiens) (Q9NQU5 whole entry, looked up): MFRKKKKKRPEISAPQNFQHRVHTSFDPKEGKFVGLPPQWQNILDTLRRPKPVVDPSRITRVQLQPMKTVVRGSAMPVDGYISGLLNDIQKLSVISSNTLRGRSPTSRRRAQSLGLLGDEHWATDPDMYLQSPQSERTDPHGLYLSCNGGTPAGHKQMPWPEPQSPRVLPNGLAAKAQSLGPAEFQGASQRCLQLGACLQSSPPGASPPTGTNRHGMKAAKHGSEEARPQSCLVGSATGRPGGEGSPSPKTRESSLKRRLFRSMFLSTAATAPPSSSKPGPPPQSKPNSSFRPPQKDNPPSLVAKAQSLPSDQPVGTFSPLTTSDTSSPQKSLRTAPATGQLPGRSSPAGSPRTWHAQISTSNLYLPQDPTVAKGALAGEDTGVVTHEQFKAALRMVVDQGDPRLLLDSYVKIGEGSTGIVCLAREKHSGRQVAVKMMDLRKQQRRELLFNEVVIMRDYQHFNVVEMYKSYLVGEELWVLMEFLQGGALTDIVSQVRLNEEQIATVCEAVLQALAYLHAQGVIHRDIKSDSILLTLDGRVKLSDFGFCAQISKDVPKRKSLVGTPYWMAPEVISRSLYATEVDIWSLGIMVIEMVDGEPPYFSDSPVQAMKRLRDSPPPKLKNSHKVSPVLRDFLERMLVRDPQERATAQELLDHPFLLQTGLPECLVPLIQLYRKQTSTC
Sequence of Tyrosine-protein kinase receptor UFO (Homo sapiens) (P30530 whole entry): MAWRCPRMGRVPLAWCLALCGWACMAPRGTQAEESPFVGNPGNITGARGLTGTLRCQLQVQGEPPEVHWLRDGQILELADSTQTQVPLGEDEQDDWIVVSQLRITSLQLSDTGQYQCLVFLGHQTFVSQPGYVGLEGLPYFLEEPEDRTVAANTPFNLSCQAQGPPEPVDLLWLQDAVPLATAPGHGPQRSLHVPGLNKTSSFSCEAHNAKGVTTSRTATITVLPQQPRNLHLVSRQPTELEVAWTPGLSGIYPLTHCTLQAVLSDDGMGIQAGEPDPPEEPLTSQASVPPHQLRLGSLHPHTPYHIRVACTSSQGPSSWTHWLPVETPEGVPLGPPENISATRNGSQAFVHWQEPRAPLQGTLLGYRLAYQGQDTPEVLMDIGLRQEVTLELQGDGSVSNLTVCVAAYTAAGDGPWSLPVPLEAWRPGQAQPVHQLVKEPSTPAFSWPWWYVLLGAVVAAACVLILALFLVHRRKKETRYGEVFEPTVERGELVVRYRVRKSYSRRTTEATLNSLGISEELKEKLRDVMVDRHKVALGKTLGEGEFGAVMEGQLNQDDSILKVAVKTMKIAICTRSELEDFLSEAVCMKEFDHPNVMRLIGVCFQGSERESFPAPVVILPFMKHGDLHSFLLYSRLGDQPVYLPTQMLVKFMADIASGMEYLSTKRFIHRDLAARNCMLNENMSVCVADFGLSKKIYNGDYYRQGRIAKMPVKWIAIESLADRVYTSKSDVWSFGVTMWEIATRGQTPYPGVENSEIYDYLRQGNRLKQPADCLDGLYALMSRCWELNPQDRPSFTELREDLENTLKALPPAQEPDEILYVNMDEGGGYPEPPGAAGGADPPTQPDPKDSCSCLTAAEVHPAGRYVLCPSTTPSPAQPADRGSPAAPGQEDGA

`NS(=O)(=O)c1ccc(N/N=C2\C(=O)Nc3ccc4ncccc4c32)cc1`: the inhibition in assay [1] came out at 1.45%; in assay [2], 7.3%; in assay [3], 39.2%; in assay [4] it was 8.88%; in assay [5], 47.7%; in assay [6] it was 9.67%. Further, the inhibition in assay [7] worked out at 48.9%; in assay [8] it was 13.3%; in assay [9] it was 52.4%; in assay [10] it was 8.91%; in assay [11], 47.1%; in assay [12] it was 11.6%. For the same molecule, the inhibition turned out to be 49.8% in assay [13]; 9.91% in [14]; 50.2% in assay [15]; 3.06% in assay [16]; 16.1% in assay [17]; 4.85% in assay [18]. The inhibition in [19] was 33.7%; in [20] it was 0.46%.

As to `O=C(O[C@H]1CN[C@H](C#Cc2cc3ncnc(Nc4ccc(Cc5ccccc5)cc4)c3s2)C1)N1CCOCC1`, the inhibition is -5.73% in [1]; -0.19% in [2]; -0.38% in assay [3]; -0.52% in [4]; 0.08% in assay [5]; -2.99% in [6]. Also, the inhibition was -0.59% in [7]; -0.95% in assay [8]; 1.06% in assay [9]; 0.08% in assay [10]; 0.76% in assay [11]; -1.94% in assay [12]. Further, the inhibition in [13] was 2.37%; in [14], -0.06%; in assay [15] it was 0.2%; in assay [16], 1.1%; in [17], 0.46%; in assay [18] it was -0.08%. Further, the inhibition is -0.38% in assay [19] and -5.65% in assay [20].

In the case of `COc1ccc(-c2cc(-c3c[nH]nc3-c3ccccn3)ccn2)cc1`, the inhibition is -3.15% in assay [1]; 9.84% in assay [2]; 40.9% in assay [3]; 20.2% in assay [4]; 64.2% in [5]; 15.3% in assay [6]. Also, the inhibition is 63.3% in assay [7]; 10.8% in assay [8]; 41% in assay [9]; 3.29% in assay [10]; 5.41% in assay [11]; 12.3% in assay [12]. The inhibition came to 48.3% in assay [13]; 14.1% in [14]; 59.8% in assay [15]; 3.73% in [16]; 5.23% in [17]; 3.35% in assay [18]. In addition, the inhibition was 35.6% in assay [19] and -6.83% in [20].

In the case of `CCN1CCC(CC(=O)Nc2n[nH]c3nnc(-c4cccc(F)c4F)cc23)CC1`, the inhibition in [1] is 0.04%; in assay [2] it was 1.76%; in assay [3] it was 1.65%; in assay [4] it was 2.63%; in assay [5] it was 4.15%; in [6], -0.03%. The inhibition in assay [7] was 3.11%; in assay [8], 2.12%; in assay [9], 3.13%; in assay [10] it was 2.02%; in assay [11], 3.8%; in assay [12] it was 3.03%. The inhibition came out at 2.59% in assay [13]; 4% in [14]; 4.16% in [15]; 2.51% in assay [16]; 0.86% in assay [17]; 3.37% in assay [18]. For the same molecule, the results for the inhibition in assay [19] and in assay [20] were 3.96% and 0.47%, respectively.

With `[O-][S+]1CCN(Cc2ccc(-c3ccc4ncnc(Nc5ccc(OCc6cccc(F)c6)c(Cl)c5)c4c3)o2)CC1`, the inhibition in assay [1] is -3.68%; in assay [2], 3.89%; in [3], 6.86%; in [4] it was 5.46%; in [5] it was 5.91%; in [6], 1.58%. Further, the inhibition in [7] is 7.69%; in [8], 5.02%; in assay [9] it was 6.64%; in assay [10], 2.49%; in assay [11] it was 3.02%; in assay [12], 4.31%. Further, the inhibition in assay [13] was found to be 4.49%; in assay [14], 2.52%; in assay [15] it was 5.75%; in assay [16], 3.34%; in assay [17] it was 7.82%; in assay [18], 1.01%. For the same molecule, the inhibition in [19] was 7.14%; in assay [20], -4.66%.

For `Nc1nc(-c2cccc(Cl)c2)c(-c2ccc3ncccc3n2)s1`, the inhibition in [1] is -0.98%; in assay [2], 3.98%; in assay [3], 11.2%; in assay [4], 7.52%; in assay [5], 19.9%; in assay [6], 3.37%. Besides, the inhibition in assay [7] came out at 20.2%; in assay [8], 6.97%; in assay [9], 16.9%; in [10], 3.18%; in [11], 7.84%; in assay [12], 5.66%. In addition, the inhibition stood at 15.3% in assay [13]; 3.63% in assay [14]; 15.7% in assay [15]; 5.48% in assay [16]; 7.43% in [17]; 3.3% in assay [18]. Also, the figures for the inhibition in assay [19] and in [20] were 7.05% and -6.08%, respectively.

As to `CC(=O)NCc1cccc(C#Cc2cncnc2Nc2ccc(OCc3cccc(F)c3)c(Cl)c2)c1`, the inhibition in assay [1] is -2.72%; in assay [2] it was -0.06%; in assay [3] it was 1.65%; in assay [4] it was 2.49%; in assay [5] it was -0.68%; in assay [6], 1.1%. For the same molecule, the inhibition in [7] is -0.38%; in assay [8] it was 2.02%; in assay [9], -0.7%; in assay [10] it was 2%; in [11], 1.56%; in assay [12] it was 1.3%. The inhibition in assay [13] is 2.58%; in [14], -0.31%; in assay [15], 2.82%; in assay [16] it was -0.48%; in assay [17] it was 0.2%; in assay [18] it was -0.67%. Besides, the inhibition in assay [19] was -0.87%; in assay [20], -0.21%.
